# Unmarked numbers belong to inactive results.
# Molecular target: ATP1B3 (UniProt P54709)
# Test: lysine labeling ratio R10:1 (500 µM / 50 µM probe), SILAC-ABPP in living cells; higher = lower intrinsic lysine reactivity toward the probe, active = 2 or less
# Conditions: HeLa, probe concentrations 500 vs 50 µM
# Method: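 Living HeLa cells (SILAC light/heavy) in PBS at room temperature were labeled with 50 µM versus 500 µM of the lysine-reactive, reductant-cleavable probe OPA-S-S-alkyne (SILAC labeling time not stated). Probe-modified peptides were CuAAC-biotinylated, captured on neutravidin and eluted with DTT/IAA, then quantified by LC-MS/MS. R = median peptide ratio per lysine (500/50 µM), combined over 3 forward and 3 reverse SILAC replicates. Ratios are capped at 20; R < 2 = hyper-reactive.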
# Chain of ATP1B3 (P54709 whole entry): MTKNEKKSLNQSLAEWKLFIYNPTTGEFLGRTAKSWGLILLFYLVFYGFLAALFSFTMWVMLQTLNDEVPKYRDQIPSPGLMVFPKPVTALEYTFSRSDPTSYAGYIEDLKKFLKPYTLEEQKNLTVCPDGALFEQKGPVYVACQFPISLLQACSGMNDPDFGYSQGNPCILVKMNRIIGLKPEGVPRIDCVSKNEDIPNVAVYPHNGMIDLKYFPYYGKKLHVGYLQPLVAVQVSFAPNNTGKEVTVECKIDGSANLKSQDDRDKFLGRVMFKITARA
compound,measurement,setting,value
C#CCNC(=O)CCSSCCC(=O)NCCc1ccc(C=O)c(C=O)c1,lysine labeling ratio R10:1,lysine site: K182,5.21
same,lysine labeling ratio R10:1,lysine site: K220,0.695 (active)
same,lysine labeling ratio R10:1,lysine site: K259,3.28
same,lysine labeling ratio R10:1,lysine site: K266,2.22
same,lysine labeling ratio R10:1,lysine site: K274,9.2
